A selection: hits, their analogues and other compounds. The true share with any hit is near 5.1%.
Tau fluor counter – counter-screen for tau fibril formation inhibitors. tau K18 P301L Alexa594 fluorescence, heparin fibrillization. Potency, µM (doses to about 57.7 µM), for inactives: at the top dose activity change, negative = decrease. 0.93% of 280,000 active; also: potency is read from the fitted curve at half-maximal effect; nearly all actives have a fitted effect of over 55% in size
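Human tau K18 P301L (15 uM unlabeled, 0.24 uM Alexa 594-labeled) in 100 mM sodium acetate pH 7 with 20 uM heparin, 6 hr at 37 C. ThT 30 uM added, 1 hr ambient; Alexa 594 FP and total fluorescence read at 555/632 nm.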
PNC assembly inh – inhibitors of perinucleolar compartment assembly | PC3M PTB-GFP, PNC prevalence imaging, 16 h; stronger effect = lower value | activity change (PNC), negative = inhibition, % at 10 µM | 3.1% of 140,000 active;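 active = readout at or below -70, meaning at least 70% loss of cells showing the perinucleolar compartment, a nuclear body marking cancer cells; inconclusive = readout between -30 and a set limit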;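 also: plate controls were DMSO wells for no effect and camptothecin positive control wells for full effect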
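Read-out is percentage of cells bearing a perinucleolar compartment, from automated 20x imaging of fixed, Hoechst-stained PC3M PTB-GFP cells. Cells were seeded 4 h, then exposed 16 h to compound (23 nl of library stock) in duplicate plates.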
Tau fibril FP – tau fibrillization inhibition (FP); K18 P301L tau heparin fibrillization, Alexa594 FP, 6 h; 0.39% of 280,000 active; AID 1468; Potency, µM (series often up to 57.7 µM), without a hit: at the highest dose activity, negative = inhibition, usual class: inhibitors; also: potency is read from the fitted curve at half-maximal effect; nearly all actives have a fitted effect of over 55% in size
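Recombinant K18 P301L […], labeled with Alexa 594 at 0.24 uM over 15 uM unlabeled; heparin inducer 20 uM final; 37 C, 6 hr; FP endpoint.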
JMJD2E inh – JMJD2E (human) inhibition; B2RXH2; JMJD2E catalytic domain, FDH-coupled NADH fluorescence (FDH is formaldehyde dehydrogenase); Potency, µM (highest dose often 57.1 µM), for inactives: top-dose activity change, negative = inhibition, actives largely listed as inhibitors; 1.6% of 230,000 active; AID 2147; active = well fitted inhibition curve with a large enough effect, not every such curve was filed as active; inconclusive = small, poorly fitted or top-dose-only effect, or another doubt; inactive = no such curve, though single readings can be large or run the other way;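 also: potency is read from the fitted curve at half-maximal effect; 0% = wells with enzyme and -100% = buffer wells without enzyme; nearly all actives have a fitted effect of over 50% in size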
Target sequence (B2RXH2 1-337 limits assumed): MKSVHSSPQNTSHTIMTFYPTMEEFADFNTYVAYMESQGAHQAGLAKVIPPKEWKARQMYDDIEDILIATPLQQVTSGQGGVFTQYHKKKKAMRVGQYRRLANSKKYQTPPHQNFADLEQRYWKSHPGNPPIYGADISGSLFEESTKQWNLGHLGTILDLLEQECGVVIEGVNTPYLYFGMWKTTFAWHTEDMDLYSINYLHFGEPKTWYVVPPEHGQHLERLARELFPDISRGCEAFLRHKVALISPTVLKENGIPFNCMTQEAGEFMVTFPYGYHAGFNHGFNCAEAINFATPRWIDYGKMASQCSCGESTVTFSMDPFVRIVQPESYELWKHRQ
Tau fibril ThT – blocks human tau fibril formation measured by thioflavin T; P10636; recombinant tau K18 P301L (four-repeat tau fragment), heparin-induced fibrillization, ThT fluorescence; Potency, µM (series often up to 57.4 µM), inactives show top-dose activity, negative = inhibition, actives largely listed as inhibitors; 2.1% of 270,000 active; also: potency is read from the fitted curve at half-maximal effect; nearly all actives have a fitted effect of over 55% in size
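In this qHTS, human K18 P301L tau is incubated with compound and heparin for 6 hr at 37 C, and Thioflavin T fluorescence then reports fibril load.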
NPSR antag – antagonists of human neuropeptide S receptor cAMP signaling; Q6W5P4; CHO-NPSR cells, cAMP TR-FRET, antagonist mode; Potency, µM (top dose mostly 38.3 µM), inactives show top-dose activity change, negative = inhibition, hits mostly inhibitors; 1% of 220,000 active; also: potency is read from the fitted curve at half-maximal effect; nearly all actives have a fitted effect of over 50% in size
Target sequence (Q6W5P4 whole entry, looked up): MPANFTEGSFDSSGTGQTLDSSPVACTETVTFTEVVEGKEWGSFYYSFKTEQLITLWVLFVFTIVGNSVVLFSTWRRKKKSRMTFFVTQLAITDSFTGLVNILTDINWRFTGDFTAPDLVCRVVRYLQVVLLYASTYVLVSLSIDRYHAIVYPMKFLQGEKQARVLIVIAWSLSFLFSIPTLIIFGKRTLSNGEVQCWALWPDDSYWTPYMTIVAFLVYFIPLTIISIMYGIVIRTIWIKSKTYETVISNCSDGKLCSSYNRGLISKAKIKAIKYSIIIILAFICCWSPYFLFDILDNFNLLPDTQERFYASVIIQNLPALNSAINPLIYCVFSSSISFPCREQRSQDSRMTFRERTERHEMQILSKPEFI
* marks the source's active call; other numbers are inactive results; ? = inconclusive; nt = not tested or not shown; [ ] = remark or other dose. Unless noted, calls follow the shape of the dose curve; as a rule, active = well fitted curve in the direction sought with a large enough effect; inconclusive = small, poorly fitted or top-dose-only effect, or another doubt; inactive = no such curve, though single readings can be large; an effect the other way counts as inactive or inconclusive. Unless noted, % is scaled to controls: 0 for no effect and ±100 for the full control effect.

SMILES	Tau fluor counter	PNC assembly inh	Tau fibril FP	JMJD2E inh	Tau fibril ThT	NPSR antag
O=C(/C=C/c1ccc(S(=O)(=O)N2CCOCC2)cc1)NC(=S)Nc1ccc(N2CCOCC2)cc1	?	?	6.8%	5.4%	25.1µM*	-7.4%
NC(=O)CC[C@H](NC(=O)OCc1ccccc1)C(=O)OCc1ccc(Cl)cc1	2.5%	-92.9*	-1.6%	-8.5%	4.9%	8.0%
Cc1c(Cl)ccc2sc(N3CCN(C(=O)CS(=O)(=O)c4ccccc4)CC3)nc12	-28.1%	nt	3.9%	nt	?	nt
Cc1ccc(OCC(=O)c2cc(C)n(C)c2C)c([N+](=O)[O-])n1	9.8%	-121.5*	-0.2%	3.7%	8.4%	5.5%
COc1cccc(CNC(=O)CCCn2ncn3c(cc4occc43)c2=O)c1OC	-9.6%	nt	-2.6%	nt	-4.0%	nt
O=C(NCc1ccco1)C1CCN(C(=O)N2CCOc3ccc(Cl)cc32)CC1	?	nt	?	nt	20µM*	nt
Cc1ccc2[nH]c3c(c2c1)CCCC3=O	-15.4%	-5.3	-11.8%	?	-23.0%	-1.0%[46.1 µM]
CCOC(=O)C1CCC(CN(Cc2ccc(OC)cc2)S(=O)(=O)c2ccc(F)c(C(=O)Nc3ccc(C)c(C)c3)c2)CC1 (stereo not given)	-21.1%	nt	-5.2%	nt	-14.2%	nt
Cc1ccc(C(=O)ONc2ccc(N=NC(=O)c3ccccc3O)cc2)cc1	?	28.1	-3.3%	?	2.24µM*	-15.3%[46.1 µM]
COc1ccc(NC(=S)NC(NC(=O)c2cccc(Cl)c2)C(Cl)(Cl)Cl)c([N+](=O)[O-])c1 (stereo not given)	?	12.9	11.7%	7.2%	?	10µM*
COc1ccc2nc(NC(=O)c3cc(=O)c4cc(C)c(C)cc4o3)sc2c1	-11.9%	nt	-0.4%	nt	?	nt
O=c1c2ccccc2nc(/C=C/c2ccc([N+](=O)[O-])o2)n1CCCO	-8.1%	-88.6*	2.1%	-1.0%	-21.9%	?
CCCCN(CC)CCCNC(=O)C1CCN(c2nc3ccc(CC)cc3s2)CC1	-24.6%	nt	?	nt	-16.3%	nt
COC(=O)c1[nH]c2cc(C)ccc2c1NC(=O)CN1CCCc2ccccc21	?	25.2	?	-14.1%	?	?
CCCCCOc1ccc(CSCCNC(=S)Nc2ccccc2)cc1	?	-25.5	12.6µM*	-10.3%	-13.5%	-44.8%
COC(=O)c1ccc(CSC(=N)N)o1	-3.2%	nt	-5.3%	6.4%	?	-26.4%
CNC(=O)c1ccc(-c2sc3nc(N4CCOCC4)c4c(c3c2N)CCCC4)o1	14.1µM*[quencher]	-16.8	20.0%	?	15.8µM*	-24.8%[46.1 µM]
CC(=O)Nc1cccc(-c2csc(Nc3ccc(C)cn3)n2)c1	14.1µM*[quencher]	-1.8	14.3%	-8.2%	?	13.4%
Cn1c(C(=O)O)c(CC(=O)N2CCC(Cc3ccccc3)CC2)c2ccccc21	-9.9%	-21.5	4.3%	31.6µM*	?	-8.0%
COc1cccc(N/N=C/c2cccc(Br)c2O)c1	17.8µM*[quencher]	nt	0.1%	?	17.8µM*	-14.2%
Cc1ccc(CNC(=O)CCc2c(C)nn(-c3ccc(N4CCCCC4)nn3)c2C)cc1	-2.9%	nt	6.7%	nt	-20.9%	nt
O=[N+]([O-])c1cc(Cl)c(O)c2ncccc12	-19.9%	nt	-5.3%	?	12.6µM*	-39.6%
CCc1ccc(NC(=O)c2sc3nc(C)c(Cl)c(C)c3c2N)cc1	-11.3%	nt	10.3%	nt	?	nt
COc1ccc(Nc2nc(N)c([N+](=O)[O-])c(NCc3ccccc3)n2)cc1	14.1µM*[quencher]	nt	-3.9%	4.5%	?	?
Oc1nc(Nc2cccc(Cl)c2)sc1/C=C1\C=Nc2ccccc21	5.01µM*[quencher]	-14.7	?	-0.9%	6.31µM*	-24.2%[46.1 µM]
SMILES	Tau fluor counter	PNC assembly inh	Tau fibril FP	JMJD2E inh	Tau fibril ThT	NPSR antag
CCOC(=O)c1sc(=NC(=O)c2ccc(S(=O)(=O)N(C)c3ccccc3)cc2)n(C)c1C	-9.0%	nt	1.2%	14.4%	-8.1%	3.16µM*
CCc1cc(-c2nc(N)ncc2-c2ccc(Br)cc2)c(O)cc1OC	12.6µM*[quencher]	nt	-2.8%	-5.5%	?	?
CC(=O)Nc1ccc2nc(SCCOc3ccc(C)cc3)sc2c1	-16.9%	nt	?	nt	-12.5%	nt
Cc1ccc(N=Nc2c(O)ccc3n[nH]nc23)cc1	?	nt	7.5%	-2.2%	3.55µM*	53.5%
Cc1ccc(-c2cc(NC(=O)COc3ccc(Cl)cc3C)on2)cc1	-9.0%	nt	-13.1%	nt	-16.5%	nt
Cc1cc2nc(CO)[nH]c2cc1C	6.7%	nt	8.8%	-1.2%	1.3%	10.0%
Cc1nc2cccnc2n1-c1cccc(C(=O)N2CCN(c3ccc(Cl)cc3)CC2)c1	1.9%	nt	9.7%	nt	-4.5%	nt
Cc1c(C(=O)OCCOC(C)C)[nH]c2c1C(=O)CC(C)(C)C2	-3.4%	-2.2	0.8%	-5.2%	-11.5%	-4.8%[46.1 µM]
COc1ccccc1NC(=O)Cc1csc(NC(=S)Nc2ccc(C)cc2)n1	12.6µM*[quencher]	0.9	?	13.6%	-5.4%	-24.5%[46.1 µM]
O=C(OCc1cc(=O)n2nc(-c3cccs3)sc2n1)c1ccccc1Cl	-9.4%	nt	-0.9%	nt	?	nt
Cc1cc(S(=O)(=O)N2CCN(c3c(C)cccc3C)CC2)ccc1F	-8.1%	-7.6	-0.2%	-18.0%	?	-21.1%[46.1 µM]
O=C(COC(=O)c1cc(-c2ccccc2)nc2ccccc12)Nc1ccc2c(c1)OCO2	?	14.3	?	62.5%	-3.6%	-18.4%
CCOC(=O)C1=C(Cc2ccc(C)cc2)C(=O)c2ccccc2C1=O	?	24.1	35.5µM*	-20.1%	15.8µM*	10µM*
COC(=O)N1C/C=C\C(c2ccc(OC)cc2)N(Cc2ccc(F)cc2)C(=O)C1 (stereo not given)	22.9%	nt	6.1%	9.3%	9.7%	17.5%
NC(=O)c1ccsc1NC(=O)c1ccc(S(=O)(=O)N2CCCC2)cc1	-20.9%	nt	-7.4%	5.3%	-0.3%	2µM*
Cc1ccc(C)c(S(=O)(=O)c2nnn3c2nc(NCc2ccc4c(c2)OCO4)c2sccc23)c1	?	nt	-16.1%	nt	19.5%	nt
CCCCOc1ccc(S(=O)(=O)Nc2ccc(-c3ccc(N4CCC(C)CC4)nn3)cc2)cc1	?	nt	-10.2%	nt	?	nt
COc1ccc(SN=C2C(C)=CC(=O)C=C2C)cc1	?	nt	?	-3.9%	2.82µM*	-13.8%
CN(C(=O)c1cc2c(=O)n3ccccc3nc2n1C)c1ccccc1	-22.1%	nt	2.5%	nt	-14.1%	nt

High-throughput results deposited in PubChem BioAssay by National Center for Advancing Translational Sciences (NCATS).
